The values below come from PubChem BioAssay (NCATS).

Results filed as inconclusive are left out. Activity calls are given as the source filed them. The call rests on the fitted dose curve; in most records, active means well fitted inhibition curve with a large enough effect; inconclusive means small, poorly fitted or top-dose-only effect; inactive means flat fitted curve, though single readings scatter.
Potency means the concentration at half of the fitted maximal effect.

One experiment deals with CP297. As to the kind of experiment: qHTS profiling for inhibitors of Plasmodium falciparum proliferation (AID 504749). Further: nearly all actives have a fitted effect of over 60% in size.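 On activity, negative = inhibition: 0% = DMSO vehicle and full inhibition = artemisinin control.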 To be noted: P. falciparum in erythrocytes, SYBR Green DNA, 72 h; series mostly up to 28.7 µM; activity, negative = inhibition: at the top concentration. In outline:
(§1)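 Fluorescence of SYBR Green-bound parasite DNA, read at 485/535 nm, served as the growth measure. Infected erythrocytes were cultured with compound 72 h; artemisinin (0.29 uM) and DMSO wells defined the normalization range.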
In the case of `CC(C)C(=O)Nc1ccc([N+](=O)[O-])c(C(F)(F)F)c1`, the “activity, negative = inhibition” value was 1.95% (inactive).

As for `NC(=O)NO`, the “activity, negative = inhibition” value is 1.9% (inactive).

`CCOC(=O)C(C)(C)Oc1ccc(Cl)cc1`: the “activity, negative = inhibition” value is -7.67% (inactive).

`CC(CCc1ccc(O)cc1)NCCc1ccc(O)c(O)c1` (stereo not drawn): the “activity, negative = inhibition” value is -26.7% (inactive).

With `Cc1cn([C@H]2C[C@H](N=[N+]=[N-])[C@@H](CO)O2)c(=O)[nH]c1=O`, the “activity, negative = inhibition” value was -2.17% (inactive).

As for `Cc1cc(C(C)(C)C)c(O)c(C)c1CC1=NCCN1`, the “activity, negative = inhibition” value was 0.232% (inactive).

Regarding `NS(=O)(=O)c1cc2c(cc1Cl)NCNS2(=O)=O`, the “activity, negative = inhibition” value is -14.3% (inactive).

For the compound `CCOC(=O)c1ncn2c1CN(C)C(=O)c1cc(F)ccc1-2`, the “activity, negative = inhibition” value was -0.444% (inactive).

In the case of `COC(=O)Nc1nc2ccc(C(=O)c3cccs3)cc2[nH]1`, the “activity, negative = inhibition” value was 4.6% (inactive).

Consider `Clc1ccc2nsnc2c1NC1=NCCN1`, for which the “activity, negative = inhibition” value was 1.05% (inactive).

For the compound `Cn1c(=O)c2c(ncn2C)n(C)c1=O`, the “activity, negative = inhibition” value is -7.37% (inactive).

`CC(C)Cc1ccc(C(C)C(=O)O)cc1` (stereo not drawn): the “activity, negative = inhibition” value is 5.19% (inactive).

Regarding `Cn1cnc2c1c(=O)[nH]c(=O)n2C`, the “activity, negative = inhibition” value was -0.366% (inactive).

For the compound `Cn1c(=O)c2[nH]cnc2n(C)c1=O`, the “activity, negative = inhibition” value is 5.13% (inactive).

As for `NCCCCCC(=O)O`, the “activity, negative = inhibition” value is 2.32% [at 12.8 µM] (inactive).

For the compound `CC(C)(Oc1ccc(C2CC2(Cl)Cl)cc1)C(=O)O` (stereo not drawn), the “activity, negative = inhibition” value is 4.77% (inactive).

Turning to `CN1C(C(=O)Nc2ccccn2)=C(O)c2ccccc2S1(=O)=O`, the “activity, negative = inhibition” value is -3.02% [at 12.8 µM] (inactive).

For `N[C@@H](Cc1c[nH]c2ccc(O)cc12)C(=O)O`, the “activity, negative = inhibition” value was 3.97% (inactive).

As to `COc1cc2c(c(OC)c1OC)-c1ccc(OC)c(=O)cc1[C@@H](NC(C)=O)CC2`, the “activity, negative = inhibition” value is -11.6% (inactive).

On to `Cc1cc(C(C)(C)C)cc(C)c1CC1=NCCN1`, for which the “activity, negative = inhibition” value was -7.36% [at 12.8 µM] (inactive).

For `Cc1cnc(C(=O)NCCc2ccc(S(=O)(=O)NC(=O)NC3CCCCC3)cc2)cn1`, the “activity, negative = inhibition” value was 0.25% (inactive).

`CN1CCN2c3ccccc3Cc3ccccc3C2C1` (stereo not drawn): the “activity, negative = inhibition” value was 6.71% (inactive).

In the case of `Nc1nnc(-c2cccc(Cl)c2Cl)c(N)n1`, the “activity, negative = inhibition” value was -21.7% (inactive).

In the case of `CC[N+](CC)(CC)CCOc1cccc(OCC[N+](CC)(CC)CC)c1OCC[N+](CC)(CC)CC`, the “activity, negative = inhibition” value was 1.12% (inactive).

In the case of `Cc1ccc(C(=O)Nc2ccc(S(=O)(=O)O)c3cc(S(=O)(=O)O)cc(S(=O)(=O)O)c23)cc1NC(=O)c1cccc(NC(=O)Nc2cccc(C(=O)Nc3cc(C(=O)Nc4ccc(S(=O)(=O)O)c5cc(S(=O)(=O)O)cc(S(=O)(=O)O)c45)ccc3C)c2)c1`, the “activity, negative = inhibition” value is -6.22% (inactive).

Turning to `CS(=O)(=O)Nc1ccc([N+](=O)[O-])cc1Oc1ccccc1`, the “activity, negative = inhibition” value is 4.88% [at 12.8 µM] (inactive).

Turning to `CC(=O)OCC(CCn1cnc2cnc(N)nc21)COC(C)=O`, the “activity, negative = inhibition” value is -8.93% (inactive).

Regarding `C[C@](N)(Cc1ccc(O)c(O)c1)C(=O)O`, the “activity, negative = inhibition” value was 0.319% (inactive).

As to `COc1ccccc1OCC(O)CN1CCN(CC(=O)Nc2c(C)cccc2C)CC1` (stereo not drawn), the “activity, negative = inhibition” value is 7.43% (inactive).

As to `Cc1cn([C@H]2C=C[C@@H](CO)O2)c(=O)[nH]c1=O`, the “activity, negative = inhibition” value was 1.98% (inactive).

With `Clc1ccccc1C(c1ccccc1)(c1ccccc1)n1ccnc1`, the Potency is 0.455 µM (active).

Consider `CC(C)(C)C(=O)Oc1ccc(S(=O)(=O)Nc2ccccc2C(=O)NCC(=O)O)cc1`, for which the “activity, negative = inhibition” value is 1.2% (inactive).

Take `NC(=O)OCC(COC(N)=O)c1ccccc1`: the “activity, negative = inhibition” value is -1.97% (inactive).

Turning to `COc1ccccc1N1CCN(CC(O)COc2cccc3ccccc23)CC1` (stereo not drawn), the “activity, negative = inhibition” value was -11.8% (inactive).

Consider `O=c1c(-c2ccc(O)cc2)coc2cc(O)cc(O)c12`, for which the “activity, negative = inhibition” value was -22.2% (inactive).

Take `CCCNCC(O)COc1ccccc1C(=O)CCc1ccccc1` (stereo not drawn): the Potency is 3.79 µM (active).

As for `NCCc1cnc[nH]1`, the “activity, negative = inhibition” value was 4.69% (inactive).

Take `CN(C)c1nc(N(C)C)nc(N(C)C)n1`: the “activity, negative = inhibition” value is 2.03% [at 12.8 µM] (inactive).

For the compound `CC(C)NCC(O)c1ccc(O)c(O)c1` (stereo not drawn), the “activity, negative = inhibition” value is 5.63% (inactive).

In a further experiment the test system is CP305. The description is as above. Particulars: P. falciparum in erythrocytes, SYBR Green DNA, 72 h; series mostly up to 28.7 µM; activity, negative = inhibition: at the top concentration. An outline of the steps:
as §1
Consider `CC(C)C(=O)Nc1ccc([N+](=O)[O-])c(C(F)(F)F)c1`, for which the “activity, negative = inhibition” value was -6.64% (inactive).

In the case of `NC(=O)NO`, the “activity, negative = inhibition” value is -3.29% (inactive).

For `CCOC(=O)C(C)(C)Oc1ccc(Cl)cc1`, the “activity, negative = inhibition” value is -7.2% (inactive).

With `CC(CCc1ccc(O)cc1)NCCc1ccc(O)c(O)c1` (stereo not drawn), the “activity, negative = inhibition” value was 9.82% (inactive).

Consider `Cc1cn([C@H]2C[C@H](N=[N+]=[N-])[C@@H](CO)O2)c(=O)[nH]c1=O`, for which the “activity, negative = inhibition” value is -4.96% (inactive).

As to `Cc1cc(C(C)(C)C)c(O)c(C)c1CC1=NCCN1`, the “activity, negative = inhibition” value is -1.42% (inactive).

For `NS(=O)(=O)c1cc2c(cc1Cl)NCNS2(=O)=O`, the “activity, negative = inhibition” value was -1.16% (inactive).

Turning to `CCOC(=O)c1ncn2c1CN(C)C(=O)c1cc(F)ccc1-2`, the “activity, negative = inhibition” value was 7.38% (inactive).

For `COC(=O)Nc1nc2ccc(C(=O)c3cccs3)cc2[nH]1`, the “activity, negative = inhibition” value is 3.31% (inactive).

In the case of `Clc1ccc2nsnc2c1NC1=NCCN1`, the “activity, negative = inhibition” value is 0.518% (inactive).

In the case of `Cn1c(=O)c2c(ncn2C)n(C)c1=O`, the “activity, negative = inhibition” value is 2.04% (inactive).

For the compound `CC(C)Cc1ccc(C(C)C(=O)O)cc1` (stereo not drawn), the “activity, negative = inhibition” value was 1.96% (inactive).

For the compound `Cn1cnc2c1c(=O)[nH]c(=O)n2C`, the “activity, negative = inhibition” value is -6.29% (inactive).

Take `Cn1c(=O)c2[nH]cnc2n(C)c1=O`: the “activity, negative = inhibition” value was 9.01% (inactive).

Regarding `NCCCCCC(=O)O`, the “activity, negative = inhibition” value is 13.4% [at 12.8 µM] (inactive).

As to `CC(C)(Oc1ccc(C2CC2(Cl)Cl)cc1)C(=O)O` (stereo not drawn), the “activity, negative = inhibition” value is 4.36% (inactive).

For `CN1C(C(=O)Nc2ccccn2)=C(O)c2ccccc2S1(=O)=O`, the “activity, negative = inhibition” value was -0.262% [at 12.8 µM] (inactive).

`N[C@@H](Cc1c[nH]c2ccc(O)cc12)C(=O)O`: the “activity, negative = inhibition” value is -0.003% (inactive).

Turning to `COc1cc2c(c(OC)c1OC)-c1ccc(OC)c(=O)cc1[C@@H](NC(C)=O)CC2`, the “activity, negative = inhibition” value is -10.1% (inactive).

For `Cc1cc(C(C)(C)C)cc(C)c1CC1=NCCN1`, the “activity, negative = inhibition” value is -8.6% [at 12.8 µM] (inactive).

Turning to `Cc1cnc(C(=O)NCCc2ccc(S(=O)(=O)NC(=O)NC3CCCCC3)cc2)cn1`, the “activity, negative = inhibition” value is -1.5% (inactive).

`CN1CCN2c3ccccc3Cc3ccccc3C2C1` (stereo not drawn): the “activity, negative = inhibition” value is -3.22% (inactive).

Turning to `Nc1nnc(-c2cccc(Cl)c2Cl)c(N)n1`, the “activity, negative = inhibition” value is -4.31% (inactive).

In the case of `CC[N+](CC)(CC)CCOc1cccc(OCC[N+](CC)(CC)CC)c1OCC[N+](CC)(CC)CC`, the “activity, negative = inhibition” value is 1.83% (inactive).

On to `Cc1ccc(C(=O)Nc2ccc(S(=O)(=O)O)c3cc(S(=O)(=O)O)cc(S(=O)(=O)O)c23)cc1NC(=O)c1cccc(NC(=O)Nc2cccc(C(=O)Nc3cc(C(=O)Nc4ccc(S(=O)(=O)O)c5cc(S(=O)(=O)O)cc(S(=O)(=O)O)c45)ccc3C)c2)c1`, for which the “activity, negative = inhibition” value was -4.83% (inactive).

In the case of `CS(=O)(=O)Nc1ccc([N+](=O)[O-])cc1Oc1ccccc1`, the “activity, negative = inhibition” value is 0.107% [at 12.8 µM] (inactive).

For `CC(=O)OCC(CCn1cnc2cnc(N)nc21)COC(C)=O`, the “activity, negative = inhibition” value is -1.36% (inactive).

On to `C[C@](N)(Cc1ccc(O)c(O)c1)C(=O)O`, for which the “activity, negative = inhibition” value is 1.92% (inactive).

As to `COc1ccccc1OCC(O)CN1CCN(CC(=O)Nc2c(C)cccc2C)CC1` (stereo not drawn), the “activity, negative = inhibition” value is 0.566% (inactive).

Consider `Cc1cn([C@H]2C=C[C@@H](CO)O2)c(=O)[nH]c1=O`, for which the “activity, negative = inhibition” value is -6.23% (inactive).

Take `Clc1ccccc1C(c1ccccc1)(c1ccccc1)n1ccnc1`: the Potency was 5.1 µM (active).

`CC(C)(C)C(=O)Oc1ccc(S(=O)(=O)Nc2ccccc2C(=O)NCC(=O)O)cc1`: the “activity, negative = inhibition” value was 4.93% (inactive).

As to `NC(=O)OCC(COC(N)=O)c1ccccc1`, the “activity, negative = inhibition” value is -3.96% (inactive).

As to `COc1ccccc1N1CCN(CC(O)COc2cccc3ccccc23)CC1` (stereo not drawn), the “activity, negative = inhibition” value was -5.51% (inactive).

`O=c1c(-c2ccc(O)cc2)coc2cc(O)cc(O)c12`: the “activity, negative = inhibition” value is 1.2% (inactive).

Take `CCCNCC(O)COc1ccccc1C(=O)CCc1ccccc1` (stereo not drawn): the Potency is 4.26 µM (active).

On to `NCCc1cnc[nH]1`, for which the “activity, negative = inhibition” value was 2.95% (inactive).

For `CN(C)c1nc(N(C)C)nc(N(C)C)n1`, the “activity, negative = inhibition” value was 1.54% [at 12.8 µM] (inactive).

For the compound `CC(C)NCC(O)c1ccc(O)c(O)c1` (stereo not drawn), the “activity, negative = inhibition” value was -8.45% (inactive).
